Data: PubChem BioAssay
Active and inactive are the calls of the source.

Assays:
Albumin (Bos taurus) = Albumin (Bos taurus) (UniProt P02769); test: bovine serum albumin binders on microarray, profiling panel, artefact control for SMM control protein annotation, biochemical, small-molecule microarray, Alexa647 label, 635/667 nm fluorescence (AID 1118); conditions: BSA-A647 binding, fluorescence 635 nm, higher = more signal;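 further: score merges 667 nm emission intensity and signal-to-noise per printed compound spot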
[1] = small-molecule microarray binders of probe aXIP, primary screen, biochemical, NeuroSMM set, 635/667 nm fluorescence (AID 1119); conditions: higher = more signal, called active from +8 up or from −8 down;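 further: probe is the protein aXip251-270 applied at 1 µg/mL to compound-printed slides; binding of probe to printed compounds measured as 667 nm fluorescence plus signal to noise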
[2] = small-molecule binders of probe aNOTCH3, primary screen, biochemical, small-molecule microarray, 635/667 nm fluorescence (AID 1120); conditions: higher = more signal;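 further: probe is a biotin-tagged antibody raised against NOTCH3 rather than NOTCH3 protein; score merges spot fluorescence near 667 nm with spot signal to noise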
[3] = small-molecule binders of probe aNOTCH2, primary screen, biochemical, small-molecule microarray, 635/667 nm fluorescence (AID 1121); conditions: higher = more signal;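 further: score merges feature fluorescence read at 667 nm with its signal to noise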
[4] = target: Carbonic anhydrase 2 (Homo sapiens) (UniProt P00918); test: CAII small-molecule binders, profiling panel, biochemical, small-molecule microarray, Alexa647-labelled CAII (AID 1122); conditions: CAII-A647 binding fluorescence, higher = more signal
[5] = COS7 lysate on small-molecule microarray, probe aHis, 635 nm (AID 1123); conditions: COS7 cell lysate, fluorescence, higher = more signal;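 further: z-score combines 667nm fluorescence intensity with signal-to-noise per printed compound spot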
[6] = compound binding in COS7 lysate, probe aLAP1, primary screen, cell lysate, small-molecule microarray (AID 1124); conditions: probe aLAP1, fluorescence, higher = more signal;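 further: lysate comes from COS7 cells expressing LAP1 and is applied at 0.3 µg/mL; score merges spot fluorescence near 667 nm with signal-to-noise over triplicate slides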
Sam68 (KHDRBS1) = test: Sam68 small-molecule binders, primary screen, biochemical, small-molecule microarray, 635 nm fluorescence (AID 1125); conditions: small-molecule microarray binding, higher = more signal;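 further: score merges 667 nm channel intensity with signal to noise over triplicate slides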
[7] = tested on: Chordin-like protein 2 (CHRDL2); test: CHRDL2 small-molecule binders, primary screen, biochemical, small-molecule microarray, 635 nm fluorescence (AID 1126); conditions: small-molecule microarray binding, fluorescence 635 nm; higher = more signal;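 further: printed compound slides probed with Chrdl2 protein at 4 µg/mL for 1 h at 4 C; score merges 667 nm emission intensity with signal to noise over three replicate slides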
[8] = target: Concanavalin-A (Canavalia ensiformis) (UniProt P02866); test: ConA small-molecule binders, primary screen, artefact control for SMM control protein annotation, biochemical, small-molecule microarray, Alexa647 label, 635 nm (AID 1127); conditions: ConA-A647 binding fluorescence, higher = more signal;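 further: z combines 667 nm emission intensity with signal-to-noise across three replicate slides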
Chain of Concanavalin-A (Canavalia ensiformis) (P02866 whole entry, looked up): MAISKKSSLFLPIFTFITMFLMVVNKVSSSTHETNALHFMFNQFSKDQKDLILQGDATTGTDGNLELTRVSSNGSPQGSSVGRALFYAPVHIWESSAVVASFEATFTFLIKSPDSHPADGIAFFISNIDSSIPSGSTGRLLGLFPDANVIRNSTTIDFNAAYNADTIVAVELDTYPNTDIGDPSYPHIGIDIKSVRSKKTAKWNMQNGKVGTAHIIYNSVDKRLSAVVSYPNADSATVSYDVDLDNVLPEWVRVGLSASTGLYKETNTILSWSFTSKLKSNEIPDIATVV

Chain of Albumin (Bos taurus) (P02769 whole entry, looked up): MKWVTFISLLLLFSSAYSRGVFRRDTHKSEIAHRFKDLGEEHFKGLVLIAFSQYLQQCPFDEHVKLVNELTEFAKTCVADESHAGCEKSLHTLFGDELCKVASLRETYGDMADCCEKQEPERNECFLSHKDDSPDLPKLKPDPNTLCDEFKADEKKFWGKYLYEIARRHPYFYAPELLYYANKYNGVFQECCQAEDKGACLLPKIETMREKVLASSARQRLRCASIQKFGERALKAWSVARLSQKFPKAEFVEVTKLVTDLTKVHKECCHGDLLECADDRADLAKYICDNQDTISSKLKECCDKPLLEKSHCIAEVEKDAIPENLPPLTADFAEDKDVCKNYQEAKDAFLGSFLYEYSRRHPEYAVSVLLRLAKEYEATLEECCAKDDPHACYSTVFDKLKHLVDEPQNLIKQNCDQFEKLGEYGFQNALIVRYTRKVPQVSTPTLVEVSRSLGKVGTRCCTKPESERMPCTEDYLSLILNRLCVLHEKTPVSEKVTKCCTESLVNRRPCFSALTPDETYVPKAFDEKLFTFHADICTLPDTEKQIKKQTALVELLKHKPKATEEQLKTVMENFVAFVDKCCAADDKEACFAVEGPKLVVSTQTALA

SMILES	composite z-score (Albumin (Bos taurus))	composite Z-score [1]	composite z-score [2]	composite z-score [3]	composite z-score [4]	composite z-score [5]	composite z-score [6]	composite z-score (Sam68 (KHDRBS1))	composite z-score [7]	composite z-score [8]
[N-]=[N+]=NCc1ccccc1C[C@@]1(C(=O)O)N=C(c2ccc(OCCCO)cc2)O[C@@H]1c1ccccc1CN=[N+]=[N-]	0.516	0.259 (inactive)	0.244	-0.0716	0.573	0.0091	0.0036	1.31	-0.0541	1.11
CO[C@H]1O[C@H](CO)[C@@H](OC(=O)Nc2ccc(C(F)(F)F)cc2)[C@H](OC(=O)Nc2ccccc2-c2ccccc2)[C@H]1OC(=O)Nc1ccccc1-c1ccccc1	-0.792	0.259 (inactive)	0.144	-0.0406	0.693	2.22	-0.244	1.3	-0.0407	1.2
C=CCC(OC(C)=O)[C@@H]1[C@@H](N(Cc2ccc(-c3cccc(C(F)(F)F)c3)o2)C(=O)Cc2ccc(F)cc2)c2cc(OCCCO)ccc2N1C(=O)c1ccc2ccccc2n1 (stereo not given in full)	0.671	0.272 (inactive)	0.228	-0.0664	-0.0261	0.27	-0.0949	0.388	0.353	-2.02
COCCOC(=O)N1C(=O)[C@@]2(c3cc(C#CCC(C(=O)OC)C(=O)OC)ccc31)[C@H](c1ccc(OCCO)cc1)N1[C@H](c3ccccc3)[C@H](c3ccccc3)OC(=O)[C@H]1[C@@H]2C(=O)N1CCCCCCC1	0.256	2.32 (inactive)	1.77	0.597	0.604	3.41	0.986	1.3	1.3	1.1
CCCCC(O)C1C=CC2C(=O)N(C)C(=O)C2N1Nc1ccccc1 (stereo not given)	0.555	0.267 (inactive)	0.138	-0.0708	0.72	2.06	0.182	1.29	-0.107	0.31
CC(C)(C)OC(=O)CC[C@]1(C(=O)N2CCOCC2)N=C(c2ccc(OCCCO)cc2)O[C@H]1c1ccccc1CN=[N+]=[N-]	0.508	0.341 (inactive)	0.116	-0.0219	0.745	3.11	0.519	1.31	-0.227	0.977
[N-]=[N+]=NCc1ccccc1C[C@]1(C(=O)NCc2ccccc2)N=C(c2ccc(OCCCO)cc2)O[C@H]1c1ccccc1CN=[N+]=[N-]	0.735	0.597 (inactive)	0.192	0.0522	0.727	2.67	0.478	0.839	-0.324	0.958
CCCC[C@@H]1C[C@H]1[C@@H](NC(=O)c1ccc(C(F)(F)F)cc1)c1ccc(C(=O)OC)cc1	0.0711	0.0888 (inactive)	0.0501	-0.0347	0.441	1.27	1.25	0.504	1.27	0.441
C=CCC(OC(C)=O)[C@@H]1[C@@H](N(Cc2ccc(-c3cccc(C(F)(F)F)c3)o2)C(=O)c2cccc3ccccc23)c2cc(OCCCO)ccc2N1C(=O)c1ccc2ccccc2n1 (stereo not given in full)	-0.197	-0.116 (inactive)	0.0248	-0.103	-0.162	0.385	-0.202	-0.258	0.328	-0.18
C=CCC(OC(C)=O)[C@@H]1[C@@H](N(Cc2cc3ccccc3o2)C(=O)c2ccc(-c3ccccc3)cc2)c2cc(OCCCO)ccc2N1C(=O)c1ccc2ccccc2n1 (stereo not given in full)	0.593	0.176 (inactive)	-0.0362	-0.0901	0.0088	0.23	0.269	-0.626	0.163	-1.34
COc1ccc(CCNC(=O)[C@@]2(Sc3ccc(C)cc3)CC(=O)N(Cc3cc(C(F)(F)F)cc(C(F)(F)F)c3)[C@@H]2c2ccc(CO)cc2)cc1	-0.391	-0.669 (inactive)	-0.352	0.118	0.711	1.16	0.538	-1.13	-2.73	-3.06
COC(=O)[C@]1(CO)N=C(c2ccc(OCCCO)cc2)O[C@@H]1c1ccccc1CN=[N+]=[N-]	-0.421	0.277 (inactive)	-0.122	-0.127	0.7	1.25	0.0153	0.363	0.265	0.257
CC(C)c1ccc(NN2C(C(O)C(C)C)C=CC3C(=O)N(c4ccccc4)C(=O)C32)cc1 (stereo not given)	1.07	0.349 (inactive)	0.761	0.353	0.615	2.89	1.43	1.31	-0.256	1.2
O=C1C2C=CC(C(O)C(c3ccccc3)c3ccccc3)N(Nc3ccccc3)C2C(=O)N1c1ccccc1 (stereo not given)	0.876	0.312 (inactive)	0.278	-0.0633	0.619	2.17	0.0595	1.3	-0.236	0.942
CC(C)N1CC=CC23O[C@@H]4C=CCCOC(=O)C4[C@H]2C(=O)N(CCCCCO)[C@@H]3C1=O (stereo not given in full)	0.62	0.23 (inactive)	-0.214	-0.153	0.853	0.19	0.543	-0.411	-0.654	0.878
N#Cc1ccc(C(O)C2C=CC3C(=O)NC(=O)C3N2Nc2ccccn2)cc1 (stereo not given)	0.95	-0.483 (inactive)	0.0297	-0.0907	0.854	0.767	0.711	-0.106	0.31	0.468
COCCOC(=O)N1C(=O)[C@@]2(c3cc(C#CCC(C(=O)OC)C(=O)OC)ccc31)[C@H](C(N)=O)[C@H]1C(=O)O[C@H](c3ccccc3)[C@H](c3ccccc3)N1[C@@H]2c1ccc(OCCO)cc1	0.483	-0.0102 (inactive)	0.0271	-0.0984	0.565	1.87	0.307	1.29	0.519	1.07
O=C1O[C@@H](c2ccccc2)[C@@H](c2ccccc2)N2[C@@H](c3ccc(O)cc3)[C@]3(C(=O)Nc4ccc(C#CC5=CCCCC5)cc43)[C@@H](C(=O)N3CCCCCCC3)[C@H]12	0.508	2.78 (inactive)	1.24	0.276	0.589	2.97	1.85	1.29	0.543	0.702
O=C1NC(=O)C2C1C=CC(C(O)c1cccc(O)c1)N2Nc1ccc(Cl)cc1Cl (stereo not given)	0.33	-0.136 (inactive)	-0.0043	0.0592	0.757	1.4	-0.452	-1.81	-0.474	-0.0019
C=C(CCCC)C(=O)CC[C@H](OC(C)=O)c1ccccc1OCCO	0.326	0.7 (inactive)	0.156	-0.0242	0.113	0.0794	0.277	0.368	0.544	-0.0099
CCN(CC)c1ccc(N2CC=CC34O[C@@H]5C=CCOC(=O)[C@@H]5[C@H]3C(=O)N(CCCO)[C@@H]4C2=O)cc1 (stereo not given in full)	-0.997	0.547 (inactive)	-0.0971	-0.14	0.862	1.4	-0.39	0.425	-0.773	-1.74
